Pf Dd2 growth: blocks in vitro growth of P. falciparum Dd2; 4.3% of 120,000 active; P. falciparum Dd2 growth, SYBR Green, 72 h; AID 1347417; Potency, µM (titrated, usually from 28.9 µM), for the others: at the highest dose activity, negative = inhibition, actives largely listed as inhibitors; active means well fitted inhibition curve with a large enough effect;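 further: plate controls were DMSO vehicle for no effect and reference drug for full effect; nearly all actives have a fitted effect of over 65% in size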
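Readout: SYBR Green fluorescence, 485 nm excitation, 535 nm emission, after ~16 h lysis at 37C. Before that, Dd2-infected red cells (2.5% hematocrit) grew 72 h with compound, 29 uM top final concentration.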
Starred values were filed as active, the others as inactive; i = inactive; [ ] = another dose, or the depositor's remark. Shown is part of a subset that was picked to be rich in hits. Potency means the concentration at half of the fitted maximal effect.

SMILES | Pf Dd2 growth
CC(=O)NC1(C)CCN(Cc2ccc(-c3ccc([S+](C)(=O)[O-])cc3)cc2)C1 (stereo not drawn) | i
CCN(Cc1ccccc1)Cc1c(O)ccc2c(=O)c(-c3ccccc3)c(C(F)(F)F)oc12 | 6.3µM*
CC(C)CCN1CC2(CCCN(S(=O)(=O)c3cnn(C)c3)C2)CCC1=O (stereo not drawn) | -6%
COCc1noc([C@@H]2CC(F)(F)CN2)n1 | -16%
COc1ccc(Cl)cc1C(=O)N1CCC2(CC1)NC(=O)N(c1cccc(F)c1)N2 | 10µM*
CCOC(=O)c1nc(Nc2ccc(Cl)cc2)c2c(C)noc2n1 | 17%
COc1ccc(CN2C(=O)[C@@H]3C[C@@H](O)CN3C3(CN(C4CCCC4)C3)C2=O)cc1 | -7%[44.1 µM]
CN1Cc2ccccc2NC(=O)C12CCNC2 (stereo not drawn) | 10%[44.1 µM]
O=C(C1CCCCC1)N(Cc1cccnc1)c1nc2ccc(Cl)cc2s1 | 3.2µM*
Cc1ncsc1CN1CCCC(c2nc(-c3cccnc3)no2)CCNC(=O)CC1 (stereo not drawn) | i
Cc1ccc(CN2CCn3c(nnc3[C@@H]3C[C@@H](O)CN3C)C2)s1 | 2%
CC(C)OCCCN1C(=O)c2[nH]nc(-c3ccccc3O)c2C1c1cccc(OCc2ccccc2)c1 (stereo not drawn) | 5.6µM*
Cn1nccc1C(=O)N1CCC(N2CC3CC(C2)[C@H]2CCCC(=O)N2C3)CC1 (stereo partly drawn) | 2%
Cc1ccc(-c2cc(-c3ccc(=O)[nH]c3)c3cncn3c2)cn1 | 47%[44.1 µM]
COC(=O)c1ccc2nc(CO[C@H]3CN(C(C)=O)C[C@H]3F)[nH]c2c1 | 2%[44.1 µM]
CCOc1ccc(C2c3c(oc4cc(C)c(C)cc4c3=O)C(=O)N2c2ccccn2)cc1 (stereo not drawn) | -8%
O=C(NCc1ccccc1Cl)c1cc2c(s1)-c1ccccc1SC2 | -1%
CC(=O)Nc1ccccc1-c1c(C)nn2c1N(Cc1ccccc1)CCC2 | i
COc1ccccc1OCC(=O)N1CC[C@@](O)(C2CCOCC2)[C@H](C)C1 | 5%
Cc1ccc(-c2nccn3cc(C(=O)N4CCN(c5ccccn5)CC4)nc23)cc1 | -25%
CC(C)C(=O)N1CCCN(S(=O)(=O)c2ccccc2)CCC(=O)NCC1 | -14%
Cc1nn(C)c2ncc(C(=O)O)c(NC3CC(c4cc(=O)[nH]cn4)C3)c12 (stereo not drawn) | 3%
COCC(=O)Nc1ccc(-c2noc([C@@H]3CCCN3CC(C)C)n2)cn1 | 11µM*
CC(C)NC(=O)c1nc(-c2ccc(Cl)cc2Cl)c2cnccn12 | 3.5µM*
O=C(c1ccc(F)cc1)N1CCC(c2n[nH]c(=O)n2-c2ccccc2)CC1 | 19%
SMILES | Pf Dd2 growth
O=C(O)CCNc1c(-c2ccc(F)cc2)nc2cnccn12 | -7%
COCCNC(=O)C[C@@H]1C[C@@H](C(C)C)[C@H](CNC(=O)C2CC2)C=C1C | 8.9µM*
CN1CCN(C(=O)[C@@H]2CCC[C@@H](NC3CCOCC3)CN(C)C(=O)C2)CC1 | 35%[44.1 µM]
CC(=O)N1CC[C@H](c2nc3ccc(F)cc3[nH]2)C1 | -6%[44.1 µM]
Cc1cc(C(=O)N(CCC(=O)NCc2ccccc2)CCC(C)C)c(C)o1 | -15%
COCc1nc(C2CCCN(C(=O)Nc3ccccc3C)C2)no1 (stereo not drawn) | 30%
COC(=O)[C@H](NC(=O)[C@@H]1C[C@H](NC(=O)Nc2ccc(F)cc2F)CN1C(=O)CSC)C(C)C | -7%
COc1cccc(OC)c1-c1c(-c2ccccc2)ncn1CCCSC | 10µM*
COc1ccc(OCC(=O)NCC(c2ccc(OC)cc2)N2CCOCC2)cc1 (stereo not drawn) | -1%
CC1(C)[C@H](Cc2cc(CN3CCN(c4ccccc4)CC3)on2)C[C@@H]1NCC1CC1 | i
CN(Cc1nccs1)c1cc(C2CC(O)C2)ncn1 (stereo not drawn) | -4%
Cn1cc(CNS(=O)(=O)c2cccc(C(=O)NCC3CCOC3)c2)cn1 (stereo not drawn) | 3%
O=C(O)C[C@@H]1CCN(C(=O)c2cccs2)C[C@@H]1CCN1CCN(c2ccccn2)CC1 | 7%
Cc1ccc(Cl)cc1Nc1nn2c(=O)c3ccc(C(=O)NCc4cccs4)cc3nc2s1 | i
COCCNC(=O)C(C)[C@@H]1CCc2c(C)cc(OCCOC)c(C)c2[C@@H]1O (stereo partly drawn) | -15%[44.1 µM]
CC(C)C1=NOC2(CCN(Cc3cccc(C(F)(F)F)c3)CC2)C1 | -24%[44.1 µM]
CCc1noc(-c2ccn3c(CNC(=O)c4ccoc4)nnc3c2)n1 | 18%
CCN(CC)c1cc2c(cc1F)c(=O)c(S(=O)(=O)c1ccccc1)cn2Cc1ccccc1 | 13µM*
CC(C)NC(=O)CN1CN(c2ccccc2)C2(CCN(C(=O)NCc3ccccc3)CC2)C1=O | i
COc1ccc(OC)c(CNC(=O)[C@H]2CCC[C@H]2NC(=O)c2cnc(C)cn2)c1 | 7%
CCOC(=O)c1cnc2ccc(OCC)cc2c1Nc1cc(Cl)c(OC)cc1OC | 49%
Cn1nccc1C(=O)N1CCC(N2CC(OCC3CC3)C23CCOCC3)CC1 (stereo not drawn) | -20%
CCC(C(=O)N1CCN(c2ccccc2)CC1)n1c(C)c2cnn(-c3ccccc3)c(=O)c2c1C (stereo not drawn) | 11µM*
COC(=O)C[C@@H]1CCN(C(=O)COc2ccccc2)C[C@@H]1CC1=NCCc2cc(OC)c(OC)cc21 | i

Source: PubChem
